# Source: PubChem BioAssay (NCATS)
# Unmarked numbers belong to inactive results. Records with an inconclusive call do not appear. A call without a number means that no potency is given here. Activity calls are given as the source filed them. Unless noted, calls follow the shape of the dose curve; as a rule, active = well fitted curve in the direction sought with a large enough effect; inconclusive = small, poorly fitted or top-dose-only effect, or another doubt; inactive = no such curve, though single readings can be large; an effect the other way counts as inactive or inconclusive.
# Assays:
# [1] = target: Cytochrome P450 1A2 (Homo sapiens) (UniProt P05177); experiment: p450-cyp1a2 (AID 410; calls by dose curve; also: potency is read from the fitted curve at half-maximal effect)
# Cytochrome P450 1A2 (Homo sapiens), sequence (P05177 whole entry, looked up): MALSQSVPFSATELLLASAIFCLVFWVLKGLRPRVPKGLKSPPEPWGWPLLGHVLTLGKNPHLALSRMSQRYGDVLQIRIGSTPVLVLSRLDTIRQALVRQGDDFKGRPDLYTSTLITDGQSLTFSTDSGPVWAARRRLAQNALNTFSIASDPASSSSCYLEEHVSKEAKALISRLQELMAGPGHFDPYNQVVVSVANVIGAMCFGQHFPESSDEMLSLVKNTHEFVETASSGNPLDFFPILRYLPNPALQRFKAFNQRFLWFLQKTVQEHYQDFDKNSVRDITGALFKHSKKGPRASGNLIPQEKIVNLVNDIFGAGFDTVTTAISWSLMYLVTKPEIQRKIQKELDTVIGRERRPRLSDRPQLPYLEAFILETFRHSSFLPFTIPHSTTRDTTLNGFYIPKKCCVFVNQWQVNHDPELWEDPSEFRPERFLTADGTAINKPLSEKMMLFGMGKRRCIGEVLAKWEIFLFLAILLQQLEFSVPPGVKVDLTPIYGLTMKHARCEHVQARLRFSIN
# In short: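 O-Demethylation of luciferin 6' methyl ether by human CYP1A2 is monitored as luciferase luminescence. Substrate sits at Km (100uM); enzyme is 20nM. Values are scaled to 57 uM furafylline as maximal inhibition.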
# [2] = target: Glucocorticoid receptor (Homo sapiens) (UniProt P04150); experiment: GR-GFP Redistribution (AID 450;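 active = compounds whose dose series gives a full or clear partial fitted curve of increased nuclear translocation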; also: potency is read from the fitted curve at half-maximal effect)
# Glucocorticoid receptor (Homo sapiens), sequence (P04150 whole entry, looked up, the tested form may be a part): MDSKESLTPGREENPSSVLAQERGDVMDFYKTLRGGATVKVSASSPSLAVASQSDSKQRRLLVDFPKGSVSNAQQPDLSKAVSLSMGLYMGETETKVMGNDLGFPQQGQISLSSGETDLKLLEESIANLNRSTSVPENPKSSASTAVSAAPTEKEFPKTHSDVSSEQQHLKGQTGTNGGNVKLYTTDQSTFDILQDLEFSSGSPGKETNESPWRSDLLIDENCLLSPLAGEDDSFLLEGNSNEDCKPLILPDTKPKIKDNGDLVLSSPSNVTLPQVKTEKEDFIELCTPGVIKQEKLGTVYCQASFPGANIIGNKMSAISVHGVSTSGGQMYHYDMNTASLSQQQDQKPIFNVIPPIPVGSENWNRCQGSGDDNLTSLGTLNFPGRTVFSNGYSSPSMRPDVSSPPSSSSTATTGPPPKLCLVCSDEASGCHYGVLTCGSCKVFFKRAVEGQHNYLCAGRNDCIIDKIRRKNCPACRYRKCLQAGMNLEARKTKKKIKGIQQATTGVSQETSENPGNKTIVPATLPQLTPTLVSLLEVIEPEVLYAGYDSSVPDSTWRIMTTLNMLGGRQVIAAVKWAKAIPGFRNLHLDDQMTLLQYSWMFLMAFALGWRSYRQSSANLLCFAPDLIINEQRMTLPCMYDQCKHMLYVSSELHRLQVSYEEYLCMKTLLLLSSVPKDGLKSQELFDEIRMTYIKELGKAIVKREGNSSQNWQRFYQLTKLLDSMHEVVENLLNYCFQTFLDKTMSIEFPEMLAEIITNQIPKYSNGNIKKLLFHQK
# [3] = target: Glucocorticoid receptor (Homo sapiens) (UniProt P04150); experiment: GR-EFC Redistribution (AID 451; calls by dose curve; also: potency is read from the fitted curve at half-maximal effect); conditions: CHO-K1 GR-EFC translocation, beta-gal luminescence, 2 h
# In short: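 CHO-K1 cells expressing nuclear EA and GR-ED fragments of b-gal; compounds titrated up to 46 uM final, 2 h at 37 C. GR nuclear translocation read as complemented b-gal luminescence after 1 h RT detection.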
# [4] = target: Mitogen-activated protein kinase 10 (Mus musculus) (UniProt Q61831); experiment: JNK3 AlphaScreen Assay (AID 530; active = well fitted curve in either direction with a large enough effect, not every such curve was filed as active;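 also: kinase came from lysate of stimulated human HepG2 cells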; also: potency is read from the fitted curve at half-maximal effect)
# In short: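 Activity was read by AlphaScreen after JNK3-containing HepG2 lysate (cytokine pre-activated) phosphorylated biotinylated GST-cJun with 10 uM ATP at room temperature. Phospho-Ser73 cJun antibody with Protein-A acceptor beads provided detection.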
# [5] = target: 3',5'-cyclic-AMP phosphodiesterase 4B (Homo sapiens) (UniProt Q07343); experiment: qHTS Assay for Inhibitors of PDE-IV (AID 607; active = well fitted activation curve with a large enough effect in the main read-out, with a control signal flat, not every such curve was filed as active)
# 3',5'-cyclic-AMP phosphodiesterase 4B (Homo sapiens), sequence (Q07343 whole entry, looked up): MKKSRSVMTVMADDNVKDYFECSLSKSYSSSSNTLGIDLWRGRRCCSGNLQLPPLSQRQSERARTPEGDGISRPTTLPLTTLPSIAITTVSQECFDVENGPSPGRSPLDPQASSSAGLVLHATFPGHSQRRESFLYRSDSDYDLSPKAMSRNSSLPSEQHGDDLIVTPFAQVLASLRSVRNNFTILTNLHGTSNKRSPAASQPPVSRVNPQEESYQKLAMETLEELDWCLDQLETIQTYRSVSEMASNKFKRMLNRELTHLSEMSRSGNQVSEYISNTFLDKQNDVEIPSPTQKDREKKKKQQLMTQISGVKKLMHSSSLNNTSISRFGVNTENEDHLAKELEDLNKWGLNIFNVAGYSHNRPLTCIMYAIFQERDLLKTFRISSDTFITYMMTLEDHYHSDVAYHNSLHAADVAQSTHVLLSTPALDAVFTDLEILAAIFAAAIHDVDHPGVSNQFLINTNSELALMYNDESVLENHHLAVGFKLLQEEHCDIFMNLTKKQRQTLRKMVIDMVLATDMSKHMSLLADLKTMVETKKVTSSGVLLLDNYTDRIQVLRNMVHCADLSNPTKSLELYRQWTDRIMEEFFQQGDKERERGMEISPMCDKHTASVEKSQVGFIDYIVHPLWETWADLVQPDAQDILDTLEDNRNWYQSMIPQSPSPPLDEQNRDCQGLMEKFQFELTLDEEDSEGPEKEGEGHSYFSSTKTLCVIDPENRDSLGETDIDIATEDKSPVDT
# In short: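 HEK293 ACTOne cells with CNG channel (1000/well), endogenous PDE4; membrane potential dye, compounds up to 22.9 uM final. Fluorescence Ex 535/Em 590; RO 20-1724 (100 uM final) as reference.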
# [6] = target: Cytochrome P450 2C9 (Homo sapiens) (UniProt P11712); experiment: qHTS Assay for Inhibitors and Substrates of Cytochrome P450 2C9 (AID 883); also: nearly all actives have a fitted effect of over 60% in size; also: potency is read from the fitted curve at half-maximal effect
# Cytochrome P450 2C9 (Homo sapiens), sequence (P11712 whole entry, looked up): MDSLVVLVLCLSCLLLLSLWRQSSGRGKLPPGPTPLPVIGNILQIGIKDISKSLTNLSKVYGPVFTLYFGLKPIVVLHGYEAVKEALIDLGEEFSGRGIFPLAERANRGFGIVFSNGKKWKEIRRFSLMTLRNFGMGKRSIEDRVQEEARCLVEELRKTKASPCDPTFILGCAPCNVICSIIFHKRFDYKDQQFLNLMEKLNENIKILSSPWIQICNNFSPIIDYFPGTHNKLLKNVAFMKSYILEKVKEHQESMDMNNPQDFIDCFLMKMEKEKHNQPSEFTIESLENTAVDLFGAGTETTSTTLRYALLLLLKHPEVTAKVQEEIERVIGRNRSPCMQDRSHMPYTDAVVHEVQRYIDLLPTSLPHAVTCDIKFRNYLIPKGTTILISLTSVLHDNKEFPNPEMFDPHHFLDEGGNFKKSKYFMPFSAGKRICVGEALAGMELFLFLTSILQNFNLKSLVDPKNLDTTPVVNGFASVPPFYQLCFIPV
# In short: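 Human CYP2C9 (10nM) with Luciferin-H at 100uM (its KM) in 25mM KPO4; compound preincubated 10 min at 37C, then NADPH regeneration for 60 min at 37C. Luciferin read by luminescence after detection reagent; normalized to 57uM sulphaphenazole as full inhibition.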
# [7] = target: Cytochrome P450 3A4 (Homo sapiens) (UniProt P08684); experiment: qHTS Assay for Inhibitors and Substrates of Cytochrome P450 3A4 (AID 884); also: nearly all actives have a fitted effect of over 50% in size; also: potency is read from the fitted curve at half-maximal effect
# Cytochrome P450 3A4 (Homo sapiens), sequence (P08684 whole entry, looked up): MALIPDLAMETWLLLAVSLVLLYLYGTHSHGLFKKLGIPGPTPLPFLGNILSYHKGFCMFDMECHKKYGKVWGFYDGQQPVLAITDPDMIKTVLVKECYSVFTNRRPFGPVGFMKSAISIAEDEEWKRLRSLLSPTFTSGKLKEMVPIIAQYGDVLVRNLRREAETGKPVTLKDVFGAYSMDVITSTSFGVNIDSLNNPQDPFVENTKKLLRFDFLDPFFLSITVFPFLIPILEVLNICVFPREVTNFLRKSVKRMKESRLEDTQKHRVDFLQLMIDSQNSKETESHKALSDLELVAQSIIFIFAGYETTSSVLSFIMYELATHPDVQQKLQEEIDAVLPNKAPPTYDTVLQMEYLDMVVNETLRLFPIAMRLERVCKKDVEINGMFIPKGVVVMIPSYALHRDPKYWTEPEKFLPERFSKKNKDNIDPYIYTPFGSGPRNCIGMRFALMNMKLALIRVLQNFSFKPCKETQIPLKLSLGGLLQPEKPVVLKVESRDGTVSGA
# In short: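 Luminescent readout of luciferin produced by CYP3A4 (20 nM) dealkylation of Luciferin-PPXE, 25 uM (its KM). NADPH-driven reaction ran 60 min at RT after 10 min compound preincubation; data scaled to 57 uM ketoconazole as 100% inhibition.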
# [8] = target: Cytochrome P450 3A4 (Homo sapiens) (UniProt P08684); experiment: qHTS Assay for Activators of Cytochrome P450 3A4 (AID 885); also: nearly all actives have a fitted effect of over 65% in size
# In short: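 Human CYP3A4 dealkylates Luciferin-PPXE to luciferin, which luciferase detection converts to light. Substrate was at its KM (25uM), buffer 200mM KPO4, reaction 60 min at RT.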
# [9] = target: DNA dC->dU-editing enzyme APOBEC-3G (Homo sapiens) (UniProt Q9HC16); experiment: qHTS for inhibitors of Vif-A3G interactions: Validation (AID 588379)
# DNA dC->dU-editing enzyme APOBEC-3G (Homo sapiens), sequence (Q9HC16 whole entry, looked up): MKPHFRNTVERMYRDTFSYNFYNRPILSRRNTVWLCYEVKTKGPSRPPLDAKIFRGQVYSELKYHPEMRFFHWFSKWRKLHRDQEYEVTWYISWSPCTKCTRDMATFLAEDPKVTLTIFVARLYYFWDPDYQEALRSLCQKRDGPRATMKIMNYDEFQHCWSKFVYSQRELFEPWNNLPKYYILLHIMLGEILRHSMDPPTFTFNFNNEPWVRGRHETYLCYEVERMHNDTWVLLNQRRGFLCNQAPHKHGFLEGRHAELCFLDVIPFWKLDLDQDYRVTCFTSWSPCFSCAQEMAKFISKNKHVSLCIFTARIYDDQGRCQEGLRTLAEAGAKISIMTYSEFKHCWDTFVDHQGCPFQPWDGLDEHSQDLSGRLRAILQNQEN
# In short: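 Yellow fluorescence (Ex 488, Em 500-530) of Vif-coexpressing HeLa A3G-eYFP cells, scanned by Acumen cytometer, reports blocked A3G degradation. Cells plated at 700/well overnight at 37 deg C before compound addition, then a further overnight compound incubation at 37 deg C.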
# [10] = target: Cytochrome P450 2D6 (Homo sapiens) (UniProt P10635); experiment: qHTS Assay for Inhibitors and Substrates of Cytochrome P450 2D6 (AID 891); also: nearly all actives have a fitted effect of over 60% in size; also: potency is read from the fitted curve at half-maximal effect
# Cytochrome P450 2D6 (Homo sapiens), sequence (P10635 whole entry, looked up): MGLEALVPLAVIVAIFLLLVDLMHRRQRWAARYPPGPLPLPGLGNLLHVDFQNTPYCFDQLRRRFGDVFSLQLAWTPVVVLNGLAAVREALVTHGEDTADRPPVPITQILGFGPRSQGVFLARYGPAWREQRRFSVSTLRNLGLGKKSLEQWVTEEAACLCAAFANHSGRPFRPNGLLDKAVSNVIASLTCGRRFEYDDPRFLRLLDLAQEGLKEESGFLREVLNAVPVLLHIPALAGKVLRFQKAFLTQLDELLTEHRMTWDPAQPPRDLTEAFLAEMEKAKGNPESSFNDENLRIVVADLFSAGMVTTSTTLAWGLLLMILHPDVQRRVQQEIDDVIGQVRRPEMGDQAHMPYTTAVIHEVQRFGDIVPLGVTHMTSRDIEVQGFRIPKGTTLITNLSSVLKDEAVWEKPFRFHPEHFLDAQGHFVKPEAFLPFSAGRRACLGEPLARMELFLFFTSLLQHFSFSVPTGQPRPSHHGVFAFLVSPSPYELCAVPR
# In short: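 Luminescent read-out of luciferin formed by 5 nM human CYP2D6 demethylating 30 uM Luciferin-ME EGE (Km level) over 60 min at room temperature after NADPH regeneration addition. Data normalized to full inhibition by 1.43 uM quinidine.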
# [11] = target: Cytochrome P450 2C19 (Homo sapiens) (UniProt P33261); experiment: qHTS Assay for Inhibitors and Substrates of Cytochrome P450 2C19 (AID 899); also: nearly all actives have a fitted effect of over 60% in size; also: potency is read from the fitted curve at half-maximal effect
# Cytochrome P450 2C19 (Homo sapiens), sequence (P33261 whole entry, looked up): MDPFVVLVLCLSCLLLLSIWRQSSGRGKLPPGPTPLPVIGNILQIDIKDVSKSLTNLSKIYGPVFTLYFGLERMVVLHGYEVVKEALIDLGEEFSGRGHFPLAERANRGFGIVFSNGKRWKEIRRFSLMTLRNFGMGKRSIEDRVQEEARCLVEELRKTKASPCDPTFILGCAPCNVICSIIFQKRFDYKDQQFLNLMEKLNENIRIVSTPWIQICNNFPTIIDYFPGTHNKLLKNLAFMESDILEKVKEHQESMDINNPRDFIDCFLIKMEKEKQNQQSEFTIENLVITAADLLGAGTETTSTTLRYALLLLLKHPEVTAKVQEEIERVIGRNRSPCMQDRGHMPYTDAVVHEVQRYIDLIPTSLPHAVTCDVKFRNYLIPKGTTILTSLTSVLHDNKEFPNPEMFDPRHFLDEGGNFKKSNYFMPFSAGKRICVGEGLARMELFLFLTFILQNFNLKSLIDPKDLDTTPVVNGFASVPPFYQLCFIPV
# In short: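 5 nM human CYP2C19 with 10uM Luciferin-H EGE (at KM) in 50mM KPO4, compound preincubated 10 min at 37C, then NADPH regeneration for 60 min at 37C. Luciferin read by luminescence after detection reagent; normalized to 57uM ketoconazole as full inhibition.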
# [12] = target: Luciferin 4-monooxygenase (Photinus pyralis) (UniProt P08659); experiment: Biochemical firefly luciferase enzyme assay for NPC (AID 624030);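 also: purified P. pyralis luciferase at 10 nM with luciferin and ATP substrate; series mostly up to about 59 µM; nearly all actives have a fitted effect of over 70% in size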
# Luciferin 4-monooxygenase (Photinus pyralis), sequence (P08659 whole entry, looked up): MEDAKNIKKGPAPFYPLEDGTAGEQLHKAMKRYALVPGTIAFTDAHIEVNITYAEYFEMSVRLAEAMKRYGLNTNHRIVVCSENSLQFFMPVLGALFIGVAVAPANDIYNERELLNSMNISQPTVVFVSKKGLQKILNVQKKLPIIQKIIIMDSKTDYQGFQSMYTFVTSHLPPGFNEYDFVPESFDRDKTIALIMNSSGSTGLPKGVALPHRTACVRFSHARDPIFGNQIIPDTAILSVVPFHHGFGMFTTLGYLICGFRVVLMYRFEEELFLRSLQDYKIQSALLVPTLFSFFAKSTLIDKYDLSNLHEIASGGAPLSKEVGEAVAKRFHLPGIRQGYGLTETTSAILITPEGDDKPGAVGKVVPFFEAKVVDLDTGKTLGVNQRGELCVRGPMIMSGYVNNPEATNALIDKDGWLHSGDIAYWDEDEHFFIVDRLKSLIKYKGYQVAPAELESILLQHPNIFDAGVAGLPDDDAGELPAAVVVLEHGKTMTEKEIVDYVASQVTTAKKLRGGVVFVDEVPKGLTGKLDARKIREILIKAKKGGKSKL
# In short: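 Purified P. pyralis luciferase at 10 nM in 50 mM Tris Acetate (final), luminescence read within 5 minutes of enzyme addition to compounds. Activity normalised to PTC124 versus DMSO; concentration-response curves classed by r2, magnitude and activity.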
Compound,Potency [1],Potency [2],Potency [3],Potency [4],Potency [5],Potency [6],Potency [7],Potency [8],outcome [9],Potency [10],Potency [11],Potency [12]
COc1ccc2oc(-c3ccccc3)c(OC)c(=O)c2c1,0.501 µM (active),> 46 µM,> 46 µM,inactive,inactive,25.1 µM (active),31.6 µM (active),inactive,inactive,,,
COc1cc(O)c2c(=O)cc(-c3ccccc3)oc2c1,0.0251 µM (active),> 46 µM,> 46 µM,inactive,,,10 µM (active),,inactive,inactive,0.398 µM (active),
Cn1ccc(O)c(C#N)c1=O,inactive,> 46 µM,> 46 µM,inactive,,inactive,inactive,,inactive,inactive,inactive,
OC[C@@H]1O[C@@H](n2cnc3c(NCc4ccco4)ncnc32)[C@H](O)[C@H]1O,inactive,> 46 µM,> 46 µM,inactive,inactive,inactive,,,,inactive,inactive,
C[C@@H]1C(=O)O[C@@H]2C[C@@]34[C@H]5C[C@@H](C(C)(C)C)[C@@]36[C@@H](OC(=O)[C@@H]6O)O[C@]4(C(=O)O5)[C@@]12O,inactive,> 46 µM,> 46 µM,inactive,,,,,,,,
C[C@H]1[C@H](C)CC[C@@]2(C(=O)O)CC[C@]3(C)C(=CC[C@H]4[C@@]5(C)C[C@@H](O)[C@H](O)[C@@](C)(CO)[C@@H]5CC[C@@]43C)[C@@H]12,inactive,> 46 µM,> 46 µM,inactive,inactive,inactive,,,,inactive,inactive,
C=C1CC[C@@H]2[C@](C)(CC[C@@H](O)[C@]2(C)CO)[C@@H]1C/C=C1/C(=O)OC[C@H]1O,inactive,> 46 µM,> 46 µM,inactive,inactive,inactive,,,,inactive,inactive,
COc1ccc(OC)c([C@H]2Nc3ccccc3NC3=C2C(=O)CC(C)(C)C3)c1Br,20 µM (active),> 46 µM,> 46 µM,inactive,inactive,31.6 µM (active),,,,inactive,3.16 µM (active),
O=c1cc(-c2ccccc2O)oc2cc(O)cc(O)c12,0.251 µM (active),> 46 µM,> 46 µM,inactive,inactive,5.01 µM (active),,inactive,inactive,,3.98 µM (active),
CC(C)OC(=O)c1cc2c(OC[C@@H](O)CNC(C)(C)C)cccc2[nH]1,31.6 µM (active),> 46 µM,> 46 µM,inactive,,,,,inactive,,,inactive
O=C(CCc1ccc(O)cc1)c1c(O)cc(O)cc1O[C@@H]1O[C@@H](CO)[C@@H](O)[C@@H](O)[C@H]1O,inactive,> 46 µM,> 46 µM,inactive,inactive,31.6 µM (active),,,,inactive,,
CC(=O)O[C@H]1CC[C@@]2(C)[C@@H](CC[C@@]3(C)[C@H]2C(=O)C=C2[C@H]4C[C@](C)(C(=O)OCCN5CCCCC5)CC[C@]4(C)CC[C@@]23C)C1(C)C,inactive,> 46 µM,> 46 µM,inactive,inactive,inactive,,,,inactive,inactive,
COc1cccc(-c2cc(=O)c3cc(O)ccc3o2)c1,1.58 µM (active),> 46 µM,> 46 µM,inactive,inactive,,15.8 µM (active),inactive,inactive,inactive,25.1 µM (active),
O=c1c2ccccc2oc2cc(O)c([C@@H]3COC[C@@H](CO)[C@@H](O)[C@@H](O)[C@H]3O)c(O)c12,inactive,> 46 µM,> 46 µM,inactive,inactive,inactive,,,,inactive,inactive,
Cc1ccc(C[C@H](Cc2nc3ccccc3[nH]2)c2nc3ccccc3[nH]2)cc1,3.98 µM (active),> 46 µM,> 46 µM,inactive,inactive,,,,,0.0794 µM (active),5.01 µM (active),
CC1=CC(=O)CC(C)(C)[C@@]1(O)/C=C\C(C)=C\C(=O)O,inactive,> 46 µM,> 46 µM,inactive,inactive,inactive,,,,inactive,inactive,
CN(CCc1ccc(Cl)c(Cl)c1)CCN1CCCCCC1,31.6 µM (active),> 46 µM,> 46 µM,inactive,,,,inactive,inactive,0.126 µM (active),,

Compound,Potency [1],Potency [2],Potency [3],Potency [4],Potency [5],Potency [6],Potency [7],Potency [8],outcome [9],Potency [10],Potency [11],Potency [12]
COc1ccccc1-c1oc2ccccc2c(=O)c1OC,0.2 µM (active),> 46 µM,> 46 µM,inactive,,25.1 µM (active),,inactive,inactive,inactive,7.94 µM (active),
COc1cccc2oc(-c3ccc(O)cc3)cc(=O)c12,0.398 µM (active),> 46 µM,> 46 µM,inactive,,12.6 µM (active),15.8 µM (active),inactive,inactive,,10 µM (active),
Nc1ccccc1C(=O)C[C@@H](N)C(=O)O,inactive,> 46 µM,> 46 µM,inactive,inactive,inactive,,,,inactive,inactive,
COc1ccc(-c2coc3ccc(O[C@@H]4O[C@@H](COC(C)=O)[C@@H](OC(C)=O)[C@@H](OC(C)=O)[C@H]4OC(C)=O)cc3c2=O)cc1,inactive,> 46 µM,> 46 µM,inactive,inactive,,,,,inactive,inactive,
CC[C@@H]1[C@H]2CCCCN3[C@@H]2[C@@H](C[C@H]3[C@@H]2C[C@H](C)C(=O)O2)[C@@H]2[C@H]1OC(=O)[C@H]2C,25.1 µM (active),> 46 µM,> 46 µM,inactive,inactive,inactive,,,,,inactive,
COc1ccc2c(=O)cc(-c3ccc(O)cc3)oc2c1,0.0794 µM (active),> 46 µM,> 46 µM,inactive,inactive,6.31 µM (active),3.16 µM (active),inactive,inactive,,7.94 µM (active),
COc1ccc(-c2cc(=O)c3ccc(O)cc3o2)cc1,0.158 µM (active),> 46 µM,> 46 µM,inactive,,,7.94 µM (active),inactive,inactive,inactive,3.16 µM (active),
C=CC1=C(C)C2=Cc3c(C=C)c(C)c4[n]3[Sn+2][n]3c(c(C)c(CCC(=O)O)c3=CC3=NC(=C4)C(C)=C3CCC(=O)O)=CC1=N2,39.8 µM (active),> 46 µM,> 46 µM,1 µM [activator] (active),,,,,inactive,1.26 µM (active),,
COc1ccccc1-c1cc(=O)c2cc(O)ccc2o1,0.2 µM (active),> 46 µM,> 46 µM,inactive,,inactive,12.6 µM (active),inactive,inactive,inactive,0.398 µM (active),
COc1cc2c(cc1OC)-c1c(OC)c(OC)cc3ccnc(c13)C2=O,0.0794 µM (active),> 46 µM,> 46 µM,inactive,,,2.51 µM (active),inactive,inactive,,,
Cc1c(-c2ccccc2)oc2cc(O)ccc2c1=O,0.251 µM (active),> 46 µM,> 46 µM,,,2.51 µM (active),,inactive,inactive,inactive,0.126 µM (active),
O=c1cc(-c2ccccc2)oc2cc(O[C@H]3O[C@H](CO)[C@@H](O)[C@H](O)[C@@H]3O)c(O)c(O)c12,inactive,> 46 µM,> 46 µM,,,inactive,,,,inactive,inactive,
COc1ccc(-c2coc3cc(O[C@@H]4O[C@@H](CO)[C@@H](O)[C@@H](O)[C@H]4O)cc(O)c3c2=O)cc1,inactive,> 46 µM,> 46 µM,inactive,,inactive,,,,inactive,inactive,
COc1cccc(-c2oc3ccccc3c(=O)c2O)c1,0.2 µM (active),> 46 µM,> 46 µM,,inactive,12.6 µM (active),,inactive,inactive,,6.31 µM (active),
COc1cc2oc(-c3ccccc3)cc(=O)c2cc1O,1 µM (active),> 46 µM,,inactive,inactive,inactive,inactive,,inactive,,,
O=c1c(O)c(-c2ccc(O)c(O)c2)oc2c(OC[C@H]3O[C@@H](O)[C@@H](O)[C@H](O)[C@@H]3O)c(O)cc(O)c12,inactive,> 46 µM,> 46 µM,,inactive,,,,,inactive,inactive,
CC(=O)c1c(O)c(C)c(O)c2c1OC1=CC(=O)[C@H](C(C)=O)C(=O)[C@]12C,3.16 µM (active),> 46 µM,> 46 µM,,inactive,,,,,inactive,inactive,
